Experimental data published in the supplement of paper PMC6089552.
The campaign covered roughly 3,200 compounds. About 300 (9.4%) showed activity. This is one part of a sample in which actives are shown more often than they occur.

Tested on: A673/TR/shEF
Assay: cell viability (LOESS-normalised, relative to median of negative controls) (log2 ratio); higher = more viable cells (less compound effect), active = hit call of the paper (over 3 MAD below the median)
Settings: treatment time: 72 h
How it was run: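 A673/TR/shEF Ewing sarcoma cells (1,500 per well, 384-well plates) were grown with or without doxycycline to induce EWS-FLI1 shRNA knockdown, starting 24 h before compounds. Library compounds at two or more concentrations, with DMSO controls, were added for three days. Cell viability was read by CellTiter-Glo luminescence on an Envision reader, then LOESS-corrected per plate, divided by the median of negative controls and log2-transformed. Hits were wells at least three median absolute deviations from the median of all screened wells.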

[1] = 0.25 µM, library screen: screen1, EWS-FLI1 expression: high (no doxycycline)
[2] = 0.25 µM, library screen: screen1, EWS-FLI1 expression: low (doxycycline-induced shRNA knockdown)
[3] = 2.5 µM, library screen: screen1, EWS-FLI1 expression: high (no doxycycline)
[4] = 2.5 µM, library screen: screen1, EWS-FLI1 expression: low (doxycycline-induced shRNA knockdown)
[5] = 0.103 µM, library screen: screen3, EWS-FLI1 expression: high (no doxycycline)
[6] = 0.103 µM, library screen: screen3, EWS-FLI1 expression: low (doxycycline-induced shRNA knockdown)
[7] = 0.308 µM, library screen: screen3, EWS-FLI1 expression: high (no doxycycline)
[8] = 0.308 µM, library screen: screen3, EWS-FLI1 expression: low (doxycycline-induced shRNA knockdown)
[9] = 0.926 µM, library screen: screen3, EWS-FLI1 expression: high (no doxycycline)
[10] = 0.926 µM, library screen: screen3, EWS-FLI1 expression: low (doxycycline-induced shRNA knockdown)
[11] = 2.8 µM, library screen: screen3, EWS-FLI1 expression: high (no doxycycline)
[12] = 2.8 µM, library screen: screen3, EWS-FLI1 expression: low (doxycycline-induced shRNA knockdown)
[13] = 8.3 µM, library screen: screen3, EWS-FLI1 expression: high (no doxycycline)
[14] = 8.3 µM, library screen: screen3, EWS-FLI1 expression: low (doxycycline-induced shRNA knockdown)
[15] = 25 µM, library screen: screen3, EWS-FLI1 expression: high (no doxycycline)
[16] = 25 µM, library screen: screen3, EWS-FLI1 expression: low (doxycycline-induced shRNA knockdown)
[17] = 0.25 µM, library screen: screen2, EWS-FLI1 expression: high (no doxycycline)
[18] = 0.25 µM, library screen: screen2, EWS-FLI1 expression: low (doxycycline-induced shRNA knockdown)
[19] = 2.5 µM, library screen: screen2, EWS-FLI1 expression: high (no doxycycline)
[20] = 2.5 µM, library screen: screen2, EWS-FLI1 expression: low (doxycycline-induced shRNA knockdown)

Measured: cell viability (log2)

Cc1nc2ccc(NC(=S)N3CCCC3)cc2nc1C
inactive: [1] -0.0193 | [2] 0.0405 | [3] 0.0212 | [4] 0.0752

CC1=C(C(=O)Nc2cccc(Cl)c2)C(c2cccs2)NC(=S)N1 (configuration not stated)
inactive: [1] 0.0938 | [2] 0.0927 | [3] 0.145 | [4] 0.108

O=C(Nc1cccc(Cl)c1)/C(=C\c1ccco1)NC(=O)c1cccs1
inactive: [1] -0.0172 | [2] 0.0581 | [3] 0.0419 | [4] 0.0226

Cc1cn2c(=O)c3ccccc3nc2nc1Nc1ccccc1C(=O)O
inactive: [1] 0.138 | [2] 0.0987 | [3] 0.0749 | [4] 0.0532

O=C1C=CC2=C3c4cc(O)c(O)cc4CC3(O)COC2=C1 (configuration not stated)
inactive: [1] 0.163 | [2] 0.195 | [3] 0.225 | [4] 0.28

COc1ccc(C2COc3c(ccc(O)c3OC)C2)c(OC)c1O (configuration not stated)
inactive: [1] 0.108 | [2] 0.0205 | [3] 0.0667 | [4] -0.00772

COc1cc(OC)c2c(=O)c(-c3ccccc3)coc2c1
inactive: [1] 0.0176 | [2] 0.0621 | [3] 0.0815 | [4] 0.1

COc1cc2ncnc(Nc3ccc(F)c(Cl)c3)c2cc1OCCCN1CCOCC1
inactive: [5] 0.066 | [6] 0.0855 | [7] 0.103 | [8] 0.0493 | [9] 0.114 | [10] 0.0535 | [11] 0.136 | [12] 0.0991 | [13] 0.00987 | [14] 0.0751 | [15] -0.0152 | [16] 0.0721

COc1cc2c(N3CCN(C(=O)Nc4ccc(OC(C)C)cc4)CC3)ncnc2cc1OCCCN1CCCCC1
inactive: [5] -0.0129 | [6] -0.0538 | [7] -0.0428 | [8] -0.0392 | [9] -0.0343 | [10] -0.0604 | [11] 0.0597 | [12] 0.0175 | [13] 0.0441 | [14] 0.0441 | [15] -0.0915 | [16] 0.0601

CS(=O)(=O)CCNCc1ccc(-c2ccc3ncnc(Nc4ccc(OCc5cccc(F)c5)c(Cl)c4)c3c2)o1
inactive: [5] 0.145 | [6] 0.0528 | [7] 0.146 | [8] 0.112 | [9] 0.139 | [10] 0.114 | [11] 0.0651 | [12] 0.113 | [13] 0.0899 | [14] 0.0389 | [15] 0.0387 | [16] 0.0962

C=CC(=O)Nc1cc2c(Nc3ccc(F)c(Cl)c3)ncnc2cc1OCCCN1CCOCC1
active: [13] -0.188 | [15] -0.199 | [16] -0.281
inactive: [5] 0.0394 | [6] 0.0254 | [7] -0.016 | [8] 0.0224 | [9] -0.0215 | [10] -0.0107 | [11] -0.0981 | [12] -0.0776 | [14] -0.0307

COc1cc2c(Nc3ccc(Br)cc3F)ncnc2cc1OCC1CCN(C)CC1
inactive: [5] -0.0043 | [6] 0.0398 | [7] -0.0447 | [8] 0.068 | [9] 0.0443 | [10] 0.0503 | [11] -0.0379 | [12] 0.00456 | [13] -0.00527 | [14] -0.0123 | [15] -0.0986 | [16] -0.0825

CN(C)C/C=C/C(=O)Nc1cc2c(Nc3ccc(F)c(Cl)c3)ncnc2cc1O[C@H]1CCOC1
inactive: [5] -0.033 | [6] 0.00738 | [7] -0.0507 | [8] -0.00854 | [9] 0.0161 | [10] -0.000186 | [11] 0.00307 | [12] -0.0241 | [13] -0.0486 | [14] -0.0662
active: [15] -1.35 | [16] -1

CCCCCCCCCCCCCCCC(=O)NCC(COP(=O)([O-])OCC[N+](C)(C)C)OCC (configuration not stated)
inactive: [17] 0.198 | [18] 0.0364 | [19] 0.0761 | [20] -0.0192

COc1ccc(C(=O)c2ccccc2)c(O)c1O
inactive: [1] 0.123 | [2] 0.143 | [3] 0.244 | [4] 0.216

COc1ccc2c(c1)c(CC(=O)Nc1ccc(NC(C)=O)cc1)c(C)n2C(=O)c1ccc(Cl)cc1
inactive: [17] -0.0274 | [18] 0.0874 | [19] 0.0757 | [20] 0.214
